# Measured values from the supplement of paper PMC12645437, “Orthogonal IMiD-Degron Pairs Induce Selective Protein Degradation in Cells” (ACS Chemical Biology, 2025).
# Whole data set: some 8,300 sequences, median “log2 fold change of degron read counts, EGFP-low vs EGFP+ sorted cells (limma voom), compound-induced degradation” near -1.1, cut for the highest 2% near 3.2. For the sample, the highest values were picked, then their nearest neighbours and some sequences at random.
# Molecular target: T1, CRBN, Q96SW2
# T1 chain: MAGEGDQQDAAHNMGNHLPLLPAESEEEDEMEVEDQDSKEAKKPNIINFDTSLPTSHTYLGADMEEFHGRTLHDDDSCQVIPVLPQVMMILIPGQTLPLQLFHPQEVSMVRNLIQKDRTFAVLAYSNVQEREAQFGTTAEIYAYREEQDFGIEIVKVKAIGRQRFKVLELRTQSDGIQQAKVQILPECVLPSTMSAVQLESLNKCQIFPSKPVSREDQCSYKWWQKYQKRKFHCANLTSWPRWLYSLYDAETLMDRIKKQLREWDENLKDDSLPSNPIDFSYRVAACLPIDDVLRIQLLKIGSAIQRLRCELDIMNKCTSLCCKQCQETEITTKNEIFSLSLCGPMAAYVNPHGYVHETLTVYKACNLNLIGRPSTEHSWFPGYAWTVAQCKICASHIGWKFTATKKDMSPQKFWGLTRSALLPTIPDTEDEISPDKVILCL
# Assay: log2 fold change of degron read counts, EGFP-low vs EGFP+ sorted cells (limma voom), compound-induced degradation; higher = more compound-induced degradation of the degron-EGFP fusion; degrons are variants of IKZF1/3 zinc finger 2; compound dose not given here
# Settings: Jurkat, 18 h
# [1] = compound: compound 19 (5-tert-butyl-thalidomide)
# [2] = compound: compound 22 (5-morpholino-thalidomide)
# [3] = compound: compound 33 (diphenyl IMiD analogue)
# 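Also: pooled lentiviral library of zinc finger degron-EGFP fusions in mCherry-positive Jurkat cells, FACS-sorted after compound exposure, with degron abundance counted by next-generation sequencing.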
Sequence,log2 fold change of degron read counts [1],log2 fold change of degron read counts [2],log2 fold change of degron read counts [3],log2 fold change of degron read counts (compound: thalidomide)
"FSCDVCGALFTQKGNLLRHIKL [46F_47S_49D_50V_52G_53A_54L_55F_67L_, Q9UKT9]",-1.17,-1.66,0.461,-2.2
"FECEQCGAGFTQKGNLLRHIKL [46F_47E_49E_50Q_52G_53A_54G_55F_67L_, Q9UKT9]",-1.66,-2.94,-1.37,-1.37
"FRCSVCGHNFTQKGNLLRHIKL [46F_47R_49S_50V_52G_53H_54N_55F_67L_, Q9UKT9]",-2.2,-2.6,-2.8,-2.89
"FICEICGHSFTQKGNLLRHIKL [46F_47I_49E_50I_52G_53H_54S_55F_67L_, Q9UKT9]",-3.27,-2.78,-2.2,-2.17
"FCCDICGAEFTQKGNLLRHIKL [46F_47C_49D_50I_52G_53A_54E_55F_67L_, Q9UKT9]",0.189,-0.292,-0.603,-0.702
"FTCNQCGHTFTQKGNLLRHIKL [46F_47T_49N_50Q_52G_53H_54T_55F_67L_, Q9UKT9]",-3.38,-3.31,-3.66,-2.92
"FMCDVCGAIFTQKGNLLRHIKL [46F_47M_49D_50V_52G_53A_54I_55F_67L_, Q9UKT9]",-2.28,-2.09,0.171,-1.7
"FQCNICGARFTQKGNLLRHIKL [46F_47Q_49N_50I_52G_53A_54R_55F_67L_, Q9UKT9]",-0.916,0.973,0.399,3.26
"FWCNICGARFTQKGNLLRHIKL [46F_47W_49N_50I_52G_53A_54R_55F_67L_, Q9UKT9]",2.19,3.34,0.85,0.523
"FLCNICGARFTQKGNLLRHIKL [46F_47L_49N_50I_52G_53A_54R_55F_67L_, Q9UKT9]",-1.1,-1.89,-0.701,0.842
"FTCNICGARFTQKGNLLRHIKL [46F_47T_49N_50I_52G_53A_54R_55F_67L_, Q9UKT9]",0.313,1.57,0.916,2.41
"FYCNICGARFTQKGNLLRHIKL [46F_47Y_49N_50I_52G_53A_54R_55F_67L_, Q9UKT9]",1.83,2.47,-0.345,-0.644
"FNCNICGARFTQKGNLLRHIKL [46F_47N_49N_50I_52G_53A_54R_55F_67L_, Q9UKT9]",1.28,0.255,-1.05,-0.266
"LHCPICGFWCTQKGNLLRHIKL [46L_47H_49P_50I_52G_53F_54W_55C_67L_, Q9UKT9]",1.34,1.54,2.54,1.59
"FQCPICGHNFTQKGNLLRHIKL [46F_47Q_49P_50I_52G_53H_54N_55F_67L_, Q9UKT9]",-2.9,-1.92,-1.21,0.375
"LACPICGFTCTQKGNLLRHIKL [46L_47A_49P_50I_52G_53F_54T_55C_67L_, Q9UKT9]",3.68,3.23,2.51,2.61
"LRCPICGFTCTQKGNLLRHIKL [46L_47R_49P_50I_52G_53F_54T_55C_67L_, Q9UKT9]",0.326,0.593,1.93,2.23
"LHCPICGFTCTQKGNLLRHIKL [46L_47H_49P_50I_52G_53F_54T_55C_67L_, Q9UKT9]",2.75,2.97,2.8,2.34
"LICPICGFTCTQKGNLLRHIKL [46L_47I_49P_50I_52G_53F_54T_55C_67L_, Q9UKT9]",0.369,2.36,2.13,2.81
"LMCPICGFTCTQKGNLLRHIKL [46L_47M_49P_50I_52G_53F_54T_55C_67L_, Q9UKT9]",-0.0285,1.97,2.76,2.79
"LTCPICGFTCTQKGNLLRHIKL [46L_47T_49P_50I_52G_53F_54T_55C_67L_, Q9UKT9]",1.57,3.31,2.65,3.44
"LFCPICGFTCTQKGNLLRHIKL [46L_47F_49P_50I_52G_53F_54T_55C_67L_, Q9UKT9]",3.39,3.54,2.49,2.69
"LLCPICGFTCTQKGNLLRHIKL [46L_47L_49P_50I_52G_53F_54T_55C_67L_, Q9UKT9]",0.147,0.286,1.38,2.64
"LQCPICGFTCTQKGNLLRHIKL [46L_47Q_49P_50I_52G_53F_54T_55C_67L_, Q9UKT9]",1.75,2.59,2.54,3.66
"LSCPICGFTCTQKGNLLRHIKL [46L_47S_49P_50I_52G_53F_54T_55C_67L_, Q9UKT9]",3.13,2.83,2.48,2.59
"LVCPICGFTCTQKGNLLRHIKL [46L_47V_49P_50I_52G_53F_54T_55C_67L_, Q9UKT9]",1.27,2.61,2.22,3.21
"LKCPICGFTCTQKGNLLRHIKL [46L_47K_49P_50I_52G_53F_54T_55C_67L_, Q9UKT9]",-0.865,-1.65,-1.59,0.662
"FICNQCGHNFTQKGNLLRHIKL [46F_47I_49N_50Q_52G_53H_54N_55F_67L_, Q9UKT9]",-2.7,-3.24,-2.97,-2.3
